17 compounds from PubChem BioAssay (NCATS) can be followed below.

Where “and” joins values, the source holds several entries; their conditions need not be identical. Equal values may be shown once. Records with an inconclusive call do not appear. Unmarked numbers belong to inactive results. Calls of active or inactive are those of the source. Calls follow the shape of the dose curve; as a rule, active = well fitted inhibition curve with a large enough effect; inconclusive = small, poorly fitted or top-dose-only effect; inactive = flat fitted curve, though single readings scatter.

Assay [1] deals with CRL-7250. Kind of assay: Cytotoxic Profiling of Annotated Libraries Using Quantitative High-Throughput Screening (AID 1296008). Also: potency is read from the fitted curve at half-maximal effect. As to max response: % is scaled to controls: 0 for no effect and ±100 for the full control effect. To be noted: Five cell lines viability, CellTiter-Glo ATP luminescence, 48-72 h; max response: stronger effect = lower value. Put shortly:
(§1)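 Compounds were pin-transferred onto cells and incubated 48 or 72 hr at 37 degree Celsius, 95% humidity. CellTiter-Glo was added, plates sat 10 min at room temperature, then ATP-coupled luminescence was imaged as the viability read-out.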

For assay [2], the system named is HEK293. Described as above. Particulars: Five cell lines viability, CellTiter-Glo ATP luminescence, 48-72 h; max response: stronger effect = lower value. Put shortly: as §1
On the technique in general: Cellular ATP, detected with luciferase, serves as a proxy for viable cell number.

Assay [3] relates to HaCat. Described as above. Particulars: Five cell lines viability, CellTiter-Glo ATP luminescence, 48-72 h; max response: stronger effect = lower value. A digest of the protocol:
as §1

Assay [4] relates to KB-3-1. The assay is described as above. Particulars: Five cell lines viability, CellTiter-Glo ATP luminescence, 48-72 h; max response: stronger effect = lower value. Put shortly: as §1
For assay [5], the system named is NIH3T3. The description is as above. Particulars: Five cell lines viability, CellTiter-Glo ATP luminescence, 48-72 h; max response: stronger effect = lower value. A digest of the protocol: as §1
The test system of assay [6] is HACAT. Kind of assay: qHTS assay to identify novel small-molecules to repurpose for Merkel cell carcinoma treatment (AID 1296009). To be noted: MCC and control cell lines, CellTiter-Glo viability, 72 h; at 44.8 µM (top of the series) unless noted. A digest of the protocol: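 Viability readout: ATP luminescence (CellTiter-Glo) after 72 hr drug exposure at 37 degree celsius. Dose-response format was 8 points for NPC and 11 points for MIPE; data normalized to in-plate controls.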
(In general: Quantitative high-throughput screening tests each substance at several concentrations.)
Also: nearly all actives have a fitted effect of over 60% in size.

Consider `Cc1cnc(-c2cc(N3CCN(C(=O)CCS(C)(=O)=O)CC3)ncc2Cl)c(C)c1`, for which the max response in assay [1] is 2.67%; in assay [2], 2.19%; in assay [4] it was 3.56% and 2.16%. For the same compound, the call in assay [1], in assay [2], in assay [3], in assay [5] and in assay [6] was inactive.
In the case of `CC1=C(C(=O)Nc2cc3cn[nH]c3cc2F)C(c2ccc(C(F)(F)F)cc2)CC(=O)N1` (stereo not drawn), the max response in assay [1] was 1.25%; in assay [3], 3.22%; in assay [4], 1.78% and 8.86%; in assay [5], -7.07%. Also, the compound was classed as inactive in assay [1], in assay [2], in assay [3] and in assay [6].
For `O=C(O)CCNc1cc(N2CCc3ccccc3CC2)nc(-c2ccccn2)n1`, the max response in assay [1] was -1.59% and -1.08% and -1.74%; in assay [2], 1.95% and -5.12%; in assay [3], -11.8%; in assay [4], -6.65% and -1.07%; in assay [5], -1.17% and -17.2% and -11.6%. The result in assay [2], in assay [3], in assay [4] and in assay [6] was inactive.
Take `CC(C)(OCc1nn(Cc2ccccc2)c2ccccc12)C(=O)O`: the max response in assay [1] is 1.06%; in assay [3], 3.78%; in assay [4], 5.01% and 9.63%; in assay [5], 2.54% and 3.58%. The call in assay [1], in assay [3] and in assay [6] was inactive.
`NC[C@H]1O[C@H](O[C@@H]2[C@@H](O)[C@@H](O[C@H]3O[C@H](CO)[C@@H](O)[C@H](N)[C@@H]3O)[C@H](N)C[C@@H]2N)[C@H](O)[C@@H](O)[C@H]1O`: the max response in assay [1] was -1.7%; in assay [2], -2.16%; in assay [3] it was -1.4%; in assay [4], 4.43%; in assay [5] it was -1.04%.
Turning to `CCOC(=O)[C@H]1O[C@H]1C(=O)N[C@@H](CC(C)C)C(=O)NCCC(C)C`, the max response is -2.98% in assay [1], -0.586% in assay [3], 0.158% in assay [4] and 1.05% in assay [5]. Besides, in assay [2], the compound was classed as inactive.
As to `CC(C)C[C@@H](N)[C@H](O)C(=O)N[C@H](C(=O)N[C@H](C(=O)N[C@@H](CC(=O)O)C(=O)O)C(C)C)C(C)C`, the max response in assay [1] was 3.99%; in assay [2], 3.01%; in assay [3] it was 1.98%; in assay [4], 4.23%; in assay [5] it was 1.99%.
With `Cc1ccc(S(=O)(=O)Nc2nc3ccccc3nc2Nc2ccc3nsnc3c2)cc1`, the max response in assay [1] was -6.76%; in assay [2] it was 4.32%; in assay [5] it was -28.1%. Further, in assay [3], the Potency is 14.4 µM (active). In assay [4], the compound was classed as inactive.
For the compound `CCCCCOC(=O)Nc1nc(=O)n([C@@H]2O[C@H](C)[C@@H](O)C2O)cc1F` (stereo partly drawn), the max response in assay [1] was 0.279%; in assay [2], -5.3%; in assay [3], -7.75%; in assay [4] it was -1.34%; in assay [5] it was 2.26%.
For `OC[C@H]1O[C@@H](OCCc2ccc(O)cc2)[C@H](O)[C@@H](O)[C@H]1O` the same measures were -2.13%, 0.731%, -11.4%, -11.7% and 2.07%.
On to `Nc1ncnc2c1c(-c1cccc(OCc3ccccc3)c1)cn2C1CC(CN2CCC2)C1` (stereo not drawn), for which the result in assay [1] was inactive. Besides, the Potency is 26.4 µM (active) and 8.2 µM (active) in assay [2]; 23.1 µM (active) in assay [4]; 23.5 µM (active) and 4.61 µM (active) in assay [5]. Further, the max response in assay [3] was 4.36%.
As to `CNc1nc(Nc2ccc(C(=O)N3CCOCC3)cc2OC)ncc1Cl`, the max response in assay [1] is 2.63% and -2.16%; in assay [2], 3.56% and -22.4%; in assay [4], -5.95%. The call in assay [3], in assay [4] and in assay [6] was inactive.
Regarding `O=c1[nH]c(=O)n([C@H]2C[C@@H](O)[C@@H](CO)O2)cc1I`, the max response in assay [1] was -2.59%; in assay [2], -22.9%; in assay [3], 1.35%; in assay [5], 3.2%. In addition, in assay [4], the compound was called inactive.
For `CCCCOCCOc1nc(-c2ccc(C(=O)O)c(F)c2)sc1C`, the max response is -34.6% in assay [1]; -11.4% in assay [2]; -22% in assay [3]; -5.21% in assay [4]; -20.6% in assay [5].
On to `O=C(CO)N1CCC(c2[nH]nc(-c3ccc(Cl)cc3)c2-c2ccncn2)CC1`, for which the max response in assay [1] was 0.635% and -7.11%; in assay [2], -13.1% and -1.15%; in assay [3], -4.95%; in assay [4], 6.51%. For the same compound, the outcome in assay [4] was inactive.
For `OC1CCC(Nc2ncc3nc(Nc4c(F)cc(F)cc4F)n([C@@H]4CCOC4)c3n2)CC1` (stereo partly drawn), the compound was classed as inactive in assay [1] and in assay [5]. Besides, the max response was -2.09% in assay [2], -6.12% in assay [3] and 8.34% in assay [4].
On to `O[C@@H](COc1cccc2ncccc12)CN1CCN(C2c3ccccc3[C@@H]3[C@H](c4ccccc42)C3(F)F)CC1` (stereo partly drawn), for which the result in assay [1] and in assay [5] was inactive. Also, in assay [2], the Potency is 10.6 µM (active) and 18.4 µM (active). Also, the max response in assay [3] is -3.25%; in assay [4] it was 2.31%.
